# Compound activity (PubChem)
# Hits are enriched below; roughly 0.81% of the tested compounds scored in any of these assays.
# NR5A2 inv ag = LRH-1 (NR5A2) inverse agonists, primary screen, cell-based, luminescence, HEK293T, StAR-luciferase reporter; LRH-1 transfected, 24 h; inhibition, % at 3.6 µM; 360,000 compounds, 0.13% hits; AID 602396, 2012;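 active = inhibition above the mean inhibition of all tested compounds plus 3 SD, cut at about 73% in these data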;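 note: 0% = DMSO wells and 100% = reporter-only cells lacking LRH-1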
# SRC3 inh = SRC3 coactivator transcriptional activity inhibitors, primary screen, cell-based, luminescence; Nuclear receptor coactivator 3 (Homo sapiens), Q9Y6Q9; HEK293 GAL4-SRC3 luciferase reporter; inhibition, % at 3.6 µM; 360,000 compounds, 0.17% hits; AID 588352, 2011;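 active = inhibition above a per-campaign cutoff, the mean of all compounds plus 3 SD, cut at about 60% in these data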;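 note: 0% = DMSO-treated cells and 100% = gossypol-treated cells at 36 µM; higher means less SRC3-driven luciferase light from the GAL4 reporter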
# NCOA1 inh = SRC1 coactivator transcriptional activity inhibitors, primary screen, cell-based, luminescence | 360,000 compounds, 0.12% hits | inhibition, % at 3.6 µM | HEK293 GAL4-SRC1 luciferase reporter | Nuclear receptor coactivator 1 (Homo sapiens), Q15788 | AID 588354, 2011;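 active = inhibition above the campaign mean plus 3 SD, with each screening campaign given its own cutoff, cut at about 60% in these data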;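 note: 0% = DMSO treated cells and 100% = gossypol at 36 µM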
# SRC2 inh = inhibition of GAL4-SRC2 driven luciferase reporter, primary screen, SRC2 inhibitor project, cell-based, luminescence; 370,000 compounds, 0.17% hits; inhibition, % at 9 µM; Nuclear receptor coactivator 2 (Homo sapiens), Q15596; HEK293 GAL4-SRC2 luciferase reporter;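 active = inhibition above the mean inhibition of all tested compounds plus 3 SD, set per campaign, cut at about 52% in these data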;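 note: 0% = DMSO treated cells and 100% = cells given Gossypol at 36 µM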
# Target sequence (Q15596 whole entry, looked up, the tested form may be a part): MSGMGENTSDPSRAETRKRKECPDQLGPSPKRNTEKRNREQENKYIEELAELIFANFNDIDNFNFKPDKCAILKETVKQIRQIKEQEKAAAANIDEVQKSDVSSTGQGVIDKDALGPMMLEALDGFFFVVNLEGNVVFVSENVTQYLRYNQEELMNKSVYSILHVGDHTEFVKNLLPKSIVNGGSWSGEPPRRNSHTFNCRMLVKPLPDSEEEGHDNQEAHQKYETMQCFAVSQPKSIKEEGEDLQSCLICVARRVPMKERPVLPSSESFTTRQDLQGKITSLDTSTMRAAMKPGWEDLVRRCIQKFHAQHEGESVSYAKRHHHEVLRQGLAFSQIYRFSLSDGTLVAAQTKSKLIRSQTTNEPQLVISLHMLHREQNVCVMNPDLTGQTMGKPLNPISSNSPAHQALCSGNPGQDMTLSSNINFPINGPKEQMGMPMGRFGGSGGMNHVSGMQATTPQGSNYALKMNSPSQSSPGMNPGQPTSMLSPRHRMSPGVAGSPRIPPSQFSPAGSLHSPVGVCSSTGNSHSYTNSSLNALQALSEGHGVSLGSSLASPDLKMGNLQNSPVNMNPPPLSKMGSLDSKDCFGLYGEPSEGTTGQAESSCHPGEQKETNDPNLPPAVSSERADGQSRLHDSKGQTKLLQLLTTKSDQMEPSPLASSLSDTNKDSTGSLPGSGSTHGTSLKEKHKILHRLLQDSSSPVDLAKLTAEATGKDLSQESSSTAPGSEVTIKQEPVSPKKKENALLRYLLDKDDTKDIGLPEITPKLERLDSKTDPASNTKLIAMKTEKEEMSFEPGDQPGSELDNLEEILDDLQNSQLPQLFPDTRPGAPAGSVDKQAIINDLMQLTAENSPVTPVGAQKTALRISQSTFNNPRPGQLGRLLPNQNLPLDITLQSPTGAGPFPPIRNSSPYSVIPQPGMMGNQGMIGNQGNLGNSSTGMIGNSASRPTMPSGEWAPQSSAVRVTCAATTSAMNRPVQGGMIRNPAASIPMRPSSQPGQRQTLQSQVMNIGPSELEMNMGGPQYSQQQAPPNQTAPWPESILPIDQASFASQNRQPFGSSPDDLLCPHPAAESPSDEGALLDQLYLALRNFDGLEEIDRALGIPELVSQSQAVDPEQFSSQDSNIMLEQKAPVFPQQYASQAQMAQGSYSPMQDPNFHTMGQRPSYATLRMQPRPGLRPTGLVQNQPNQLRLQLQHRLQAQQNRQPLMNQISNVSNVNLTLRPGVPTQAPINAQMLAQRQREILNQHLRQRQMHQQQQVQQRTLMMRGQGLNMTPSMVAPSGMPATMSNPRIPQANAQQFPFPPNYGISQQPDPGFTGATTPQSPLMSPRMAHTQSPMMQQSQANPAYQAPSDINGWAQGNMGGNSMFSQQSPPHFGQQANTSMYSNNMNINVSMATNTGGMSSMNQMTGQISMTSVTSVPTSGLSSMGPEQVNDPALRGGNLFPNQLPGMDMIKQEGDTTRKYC
# COUP-TFII inh = NR2F2 transcriptional activity inhibitors, primary screen, cell-based, luciferase reporter, HEK293T, luminescence | COUP transcription factor 2 (Homo sapiens), P24468 | HEK293T NGFI-A luciferase reporter | inhibition, % at 8.6 µM | 370,000 compounds, 0.7% hits;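 active = inhibition above a per-plate cutoff, mean inhibition of test wells between control levels plus 3 SD, cut at about 38% in these data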;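 note: cells cotransfected with COUP-TFII expression vector driving the NGFI-A reporter; 0% = median of COUP-TF2 test wells and 100% = reporter-only cells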
# VP16 Luc counter = Gal4-VP16 luciferase reporter inhibitors, counter-screen for COUP-TFII antagonist project, cell-based, luminescence, HEK293 | shares compounds with COUP-TFII inh | inhibition, % at 8.5 µM | 2,500 compounds, 25% hits | AID 687007, 2013; in the data active = inhibition above about 13%
# COUP-TFII conf = NR2F2 transcriptional activity inhibitors, confirmation, cell-based, luciferase reporter, HEK293, triplicate | shares compounds with COUP-TFII inh | HEK293 NGFI-A luciferase reporter, luminescence | inhibition, % at 8.5 µM | 2,500 compounds, 45% hits | AID 687008, 2013;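 active = mean inhibition over three repeats above a set limit taken from the earlier primary screen, cut at about 38% in these data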;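 note: 100% = cells given the luciferase reporter alone without the COUP-TF2 vector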
# Starred values were filed as active, the others as inactive; · = no result given.
SMILES,NR5A2 inv ag,SRC3 inh,NCOA1 inh,SRC2 inh,COUP-TFII inh,VP16 Luc counter,COUP-TFII conf
O=C(NCc1ccncc1)C1Cc2c(-c3ccccc3Oc3ccccc3)ccnc2O1 (centres undefined),3.8,-6.8,-2.1,19.1,37.6*,-2.3,-4.4
CCOC(=O)[C@@]12CCCC=C1N(CCc1ccc(Cl)cc1)C(=O)[C@H]2CC(=O)NCc1cccs1,·,·,·,13.9,4.2,·,·
CCCc1cc(-c2[nH]ncc2-c2ccc3c(c2)OCCCO3)c(O)cc1OC,·,·,·,-32.4,-5.8,·,·
CCC(CC)NC(=O)Nc1cccc(C)c1C,1.5,16.8,5.6,9.9,-6.5,·,·
O=C(CN1C(=O)c2ccccc2S1(=O)=O)c1ccc2c(c1)OCCO2,62.4,85.4*,81.9*,88.8*,88.9*,82.6*,99.3*
COC1=C[C@H](C(=O)NCc2ccc(Cl)cc2)C(C)C(c2ccccc2)CC1=O (some centres undefined),·,·,·,6.9,10.1,·,·
Cc1ccc(C)c(NC(=O)C2CCCN2S(=O)(=O)c2cccnc2)c1 (centres undefined),·,·,·,16.2,7.9,·,·
CC(=O)Nc1ccc(NC(=O)CSc2nnc(-c3cccs3)o2)cc1,·,·,·,8.6,5.3,·,·
CCc1ccc(NC(=O)c2ccc(F)c(S(=O)(=O)NCC3COc4ccccc4O3)c2)cc1 (centres undefined),10.1,23.4,-2.9,17.1,38.4*,-3.8,12.6
c1csc(-c2nnc(SCc3cccc4ccccc34)o2)c1,·,·,·,-5.6,-4.2,·,·
O=C(Nc1ccc(-c2nc3ccccc3s2)cc1)c1cc(-n2cnnc2)ccc1Cl,24.8,-3.5,-15.8,-23.5,70.3*,-16.5,52.4*
Cc1cc(/C=C2/C(=O)NN(c3ccccc3)C2=O)c(C)n1-c1cccc(O)c1,-26.8,25.7,21.8,-22.5,40.6*,-62.5,39.2*
CC(C)NS(=O)(=O)c1ccc(OCC(=O)N2CCN(c3ccccc3)CC2)cc1,-9.3,6.7,-6.1,5.1,15.5,·,·
CCOC(=O)[C@]12CCCCC/C=C\1N(CCc1ccc(Cl)cc1)C(=O)[C@H]2CC(=O)N1CCCCC1,·,·,·,-12.2,-20.3,·,·
COc1cc(OC)cc(-c2cc3nc(C)c(CCC(=O)NCc4ccccc4)c(C)n3n2)c1,35.3,30.4,15.4,77.3*,58.4*,28.6*,47.1*
CC(=O)c1ccc(OCCCC(=O)Nc2ccc(C)c(S(=O)(=O)N3CCCCC3)c2)cc1,12.9,11.1,18.4,37.5,61.2*,11.3,40.4*
COc1cccc(Cn2cc(COC(=O)N3CCCC3)nn2)c1,·,·,·,6.8,-6.0,·,·
Clc1ccc(-n2ncc3c(N4CCCCCC4)ncnc32)cc1,78.5*,80.4*,80.9*,69.9*,91.5*,80.3*,99.7*
CCC(NC(=O)Nc1nnc(C(F)(F)F)s1)(C(F)(F)F)C(F)(F)F,61.9,75.5*,56.1,24.0,66.7*,17.2*,60.4*
CCOCCCNc1ncnc2c1[nH]c1ccccc12,5.5,1.5,-2.3,13.9,36.2,·,·
O=C(N/N=C/c1ccc[nH]1)c1ccc(COc2cccc3cccnc23)cc1,79.3*,69.1*,36.3,33.9,73.1*,38.7*,89.3*
COc1ccc(CCN(C)C(=O)c2cccc(S(=O)(=O)N3CCN(c4ccc(F)cc4)CC3)c2)cc1OC,28.9,18.5,12.9,1.7,59.3*,12.1,44.7*
C=C1C[C@@H]2C[C@@H]2CN(S(=O)(=O)c2ccc(C)cc2)[C@@H]1COCc1ccccc1,18.9,·,·,-15.9,40.3*,-7.6,6.1
CCC[C@@H](/C=C/C(=O)OC(C)(C)C)Sc1ccc(N)cc1,·,·,·,-7.0,0.6,·,·
Nc1ccc(-c2nc3ccc(C(=O)O)cc3s2)cc1,-7.1,33.4,8.6,34.4,42.4*,-95.9,-24.3
SMILES,NR5A2 inv ag,SRC3 inh,NCOA1 inh,SRC2 inh,COUP-TFII inh,VP16 Luc counter,COUP-TFII conf
Cc1cc(NNC(=O)c2cccc(C(F)(F)F)c2)nc2c1c(C)nn2C,33.6,20.1,12.5,24.1,49.5*,-1.6,43.4*
CN(C)S(=O)(=O)N1CCC(Oc2ccc(C(=O)NC3Cc4ccccc4C3)cc2)CC1,-11.1,-1.7,-5.1,-4.0,23.3,·,·
COc1ccc2[nH]c3c(N4CCc5ccccc5C4)ncnc3c2c1,-15.3,0.7,-54.6,-47.6,19.5,·,·
c1ccc(-c2ccc(C3=Nn4c(nnc4-c4ccncc4)SC3)cc2)cc1,·,·,·,7.0,0.0,·,·
Cc1nn(C)cc1C(C)NC(=O)c1cc(COc2cccc3cnccc23)on1 (centres undefined),33.6,51.5,23.4,36.8,38.1*,1.3,11.6
COC(=O)C1CN(Cc2cn(CCC3OCCO3)nn2)CCS(=O)(=O)N1Cc1ccc(F)cc1 (centres undefined),·,·,·,3.6,-13.7,·,·
Cc1cc(C)cc(N(CC(=O)NC2CCC(C)CC2)S(=O)(=O)c2ccc(Br)s2)c1 (centres undefined),·,·,·,-20.8,-8.4,·,·
Cc1cc(C2=NNC(=NC3CC3)SC2)c(C)n1Cc1ccco1,76.2*,83.4*,76.0*,82.7*,88.5*,77.3*,103.1*
C=CCN1[C@H](C#N)[C@@H](c2ccc(Br)cc2)[C@H]1CO,·,·,·,-8.9,-18.6,·,·
CCC(=O)N1CCCc2cc(S(=O)(=O)N3CCN(c4ncccn4)CC3)ccc21,15.5,12.4,11.3,-25.4,-8.7,·,·
CCCC1CCC2(CC1)CCC2OC(=O)Nc1ccccc1OC (centres undefined),·,·,·,·,-3.8,·,·
COc1ccc(-n2c(SCC(=O)Nc3ccccc3-c3ccccc3)nnc2-c2ccccc2)cc1,·,·,·,14.7,11.2,·,·
NC(=O)[C@@H]1CC2(CC(c3cccc(NC(=O)COc4ccc(Cl)cc4)c3)=NO2)CN1C(=O)COc1ccc(Cl)cc1 (some centres undefined),-0.2,2.4,10.4,24.2,45.2*,-9.0,18.9
Clc1ccccc1N1CCN(C2=Nc3ccccc3Sc3ccccc32)CC1,·,·,·,3.2,-43.4,·,·
N=C1N(C(=O)OCc2ccccc2)/C(=C\C2=CCCCC2)C(Cc2ccccc2)N1Cc1ccccc1 (centres undefined),·,·,·,-0.7,1.9,·,·
CCN(CC)C(=O)CSc1nnc(-c2ccc(C(C)(C)C)cc2)n1Cc1ccco1,·,·,·,4.6,23.6,·,·
COc1cc(C(=O)N2CCN(c3ncnc4sc(C)c(C)c34)CC2)cc(OC)c1OC,34.0,8.8,13.1,-4.6,48.4*,8.2,47.8*
